Laboratory results as given in the supplement of paper PMC11732987, “Enantioselective OTUD7B fragment discovery through chemoproteomics screening and high-throughput optimisation” (Communications Chemistry, 2025).

Experiments:
Assay in all cases: log2 ratio of Biotin-Ahx-Ub-VS probe labelling (fragment/DMSO); higher = less target engagement (more negative = stronger competition), active = hit call of the paper (q ≤ 0.05, log2 ratio ≤ -1)
Conditions in all cases: compound concentration: 200 uM; treatment time: 3 h
[1] = molecular target: T1, USP19 (UniProt O94966)
T1 sequence (whole entry): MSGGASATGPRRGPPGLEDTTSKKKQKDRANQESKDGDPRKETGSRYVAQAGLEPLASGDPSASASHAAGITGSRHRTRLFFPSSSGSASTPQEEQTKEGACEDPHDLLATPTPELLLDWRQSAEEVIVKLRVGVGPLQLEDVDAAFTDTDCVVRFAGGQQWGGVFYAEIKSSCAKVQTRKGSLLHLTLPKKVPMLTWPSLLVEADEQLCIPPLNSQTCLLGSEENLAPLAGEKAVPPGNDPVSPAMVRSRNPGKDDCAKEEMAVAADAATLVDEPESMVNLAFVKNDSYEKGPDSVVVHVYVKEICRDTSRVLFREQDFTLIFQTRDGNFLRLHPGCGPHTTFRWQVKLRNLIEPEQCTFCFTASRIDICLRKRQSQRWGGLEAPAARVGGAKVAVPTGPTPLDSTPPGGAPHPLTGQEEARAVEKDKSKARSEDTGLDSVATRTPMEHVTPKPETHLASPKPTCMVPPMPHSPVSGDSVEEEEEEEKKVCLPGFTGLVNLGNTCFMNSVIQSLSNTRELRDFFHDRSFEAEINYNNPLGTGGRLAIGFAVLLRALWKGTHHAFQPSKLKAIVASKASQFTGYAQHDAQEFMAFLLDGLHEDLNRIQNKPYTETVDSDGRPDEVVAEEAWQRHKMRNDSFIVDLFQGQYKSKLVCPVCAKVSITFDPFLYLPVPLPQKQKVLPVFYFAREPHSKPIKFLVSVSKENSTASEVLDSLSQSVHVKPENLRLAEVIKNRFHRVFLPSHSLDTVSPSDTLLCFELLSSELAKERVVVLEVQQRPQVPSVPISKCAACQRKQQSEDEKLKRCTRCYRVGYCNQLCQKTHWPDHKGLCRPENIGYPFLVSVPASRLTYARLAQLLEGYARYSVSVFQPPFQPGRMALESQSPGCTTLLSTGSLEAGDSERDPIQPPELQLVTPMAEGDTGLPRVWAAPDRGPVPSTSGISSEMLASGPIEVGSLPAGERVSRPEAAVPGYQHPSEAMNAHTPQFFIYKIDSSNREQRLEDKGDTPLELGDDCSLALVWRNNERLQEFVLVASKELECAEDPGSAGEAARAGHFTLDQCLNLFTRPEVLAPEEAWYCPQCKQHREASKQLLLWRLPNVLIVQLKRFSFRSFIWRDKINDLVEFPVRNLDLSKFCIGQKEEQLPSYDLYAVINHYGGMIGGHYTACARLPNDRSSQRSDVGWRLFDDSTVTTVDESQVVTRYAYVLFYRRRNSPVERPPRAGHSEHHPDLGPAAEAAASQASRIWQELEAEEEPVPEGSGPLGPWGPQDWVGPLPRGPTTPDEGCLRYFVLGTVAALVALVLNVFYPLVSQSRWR
Outline: (§1)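 Labelling with Biotin-Ahx-Ub-VS (0.5 µM final, 1 h) followed a 3 h triplicate treatment of HEK293T lysate (495 µg per sample, Tris/CHAPS/IGEPAL buffer with protease inhibitors) with fragment at 200 µM or vehicle. Labelled DUBs were NeutrAvidin-enriched, digested with LysC and trypsin, and run by diaPASEF LC-MS/MS. The values, average log2 fragment/vehicle ratios by unpaired t-test, come from global-median-normalised Spectronaut label-free quantities. Proteins with ≥2 unique peptides were used.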

[2] = molecular target: USP24 (UniProt Q9UPU5)
Sequence of USP24 (Q9UPU5 whole entry): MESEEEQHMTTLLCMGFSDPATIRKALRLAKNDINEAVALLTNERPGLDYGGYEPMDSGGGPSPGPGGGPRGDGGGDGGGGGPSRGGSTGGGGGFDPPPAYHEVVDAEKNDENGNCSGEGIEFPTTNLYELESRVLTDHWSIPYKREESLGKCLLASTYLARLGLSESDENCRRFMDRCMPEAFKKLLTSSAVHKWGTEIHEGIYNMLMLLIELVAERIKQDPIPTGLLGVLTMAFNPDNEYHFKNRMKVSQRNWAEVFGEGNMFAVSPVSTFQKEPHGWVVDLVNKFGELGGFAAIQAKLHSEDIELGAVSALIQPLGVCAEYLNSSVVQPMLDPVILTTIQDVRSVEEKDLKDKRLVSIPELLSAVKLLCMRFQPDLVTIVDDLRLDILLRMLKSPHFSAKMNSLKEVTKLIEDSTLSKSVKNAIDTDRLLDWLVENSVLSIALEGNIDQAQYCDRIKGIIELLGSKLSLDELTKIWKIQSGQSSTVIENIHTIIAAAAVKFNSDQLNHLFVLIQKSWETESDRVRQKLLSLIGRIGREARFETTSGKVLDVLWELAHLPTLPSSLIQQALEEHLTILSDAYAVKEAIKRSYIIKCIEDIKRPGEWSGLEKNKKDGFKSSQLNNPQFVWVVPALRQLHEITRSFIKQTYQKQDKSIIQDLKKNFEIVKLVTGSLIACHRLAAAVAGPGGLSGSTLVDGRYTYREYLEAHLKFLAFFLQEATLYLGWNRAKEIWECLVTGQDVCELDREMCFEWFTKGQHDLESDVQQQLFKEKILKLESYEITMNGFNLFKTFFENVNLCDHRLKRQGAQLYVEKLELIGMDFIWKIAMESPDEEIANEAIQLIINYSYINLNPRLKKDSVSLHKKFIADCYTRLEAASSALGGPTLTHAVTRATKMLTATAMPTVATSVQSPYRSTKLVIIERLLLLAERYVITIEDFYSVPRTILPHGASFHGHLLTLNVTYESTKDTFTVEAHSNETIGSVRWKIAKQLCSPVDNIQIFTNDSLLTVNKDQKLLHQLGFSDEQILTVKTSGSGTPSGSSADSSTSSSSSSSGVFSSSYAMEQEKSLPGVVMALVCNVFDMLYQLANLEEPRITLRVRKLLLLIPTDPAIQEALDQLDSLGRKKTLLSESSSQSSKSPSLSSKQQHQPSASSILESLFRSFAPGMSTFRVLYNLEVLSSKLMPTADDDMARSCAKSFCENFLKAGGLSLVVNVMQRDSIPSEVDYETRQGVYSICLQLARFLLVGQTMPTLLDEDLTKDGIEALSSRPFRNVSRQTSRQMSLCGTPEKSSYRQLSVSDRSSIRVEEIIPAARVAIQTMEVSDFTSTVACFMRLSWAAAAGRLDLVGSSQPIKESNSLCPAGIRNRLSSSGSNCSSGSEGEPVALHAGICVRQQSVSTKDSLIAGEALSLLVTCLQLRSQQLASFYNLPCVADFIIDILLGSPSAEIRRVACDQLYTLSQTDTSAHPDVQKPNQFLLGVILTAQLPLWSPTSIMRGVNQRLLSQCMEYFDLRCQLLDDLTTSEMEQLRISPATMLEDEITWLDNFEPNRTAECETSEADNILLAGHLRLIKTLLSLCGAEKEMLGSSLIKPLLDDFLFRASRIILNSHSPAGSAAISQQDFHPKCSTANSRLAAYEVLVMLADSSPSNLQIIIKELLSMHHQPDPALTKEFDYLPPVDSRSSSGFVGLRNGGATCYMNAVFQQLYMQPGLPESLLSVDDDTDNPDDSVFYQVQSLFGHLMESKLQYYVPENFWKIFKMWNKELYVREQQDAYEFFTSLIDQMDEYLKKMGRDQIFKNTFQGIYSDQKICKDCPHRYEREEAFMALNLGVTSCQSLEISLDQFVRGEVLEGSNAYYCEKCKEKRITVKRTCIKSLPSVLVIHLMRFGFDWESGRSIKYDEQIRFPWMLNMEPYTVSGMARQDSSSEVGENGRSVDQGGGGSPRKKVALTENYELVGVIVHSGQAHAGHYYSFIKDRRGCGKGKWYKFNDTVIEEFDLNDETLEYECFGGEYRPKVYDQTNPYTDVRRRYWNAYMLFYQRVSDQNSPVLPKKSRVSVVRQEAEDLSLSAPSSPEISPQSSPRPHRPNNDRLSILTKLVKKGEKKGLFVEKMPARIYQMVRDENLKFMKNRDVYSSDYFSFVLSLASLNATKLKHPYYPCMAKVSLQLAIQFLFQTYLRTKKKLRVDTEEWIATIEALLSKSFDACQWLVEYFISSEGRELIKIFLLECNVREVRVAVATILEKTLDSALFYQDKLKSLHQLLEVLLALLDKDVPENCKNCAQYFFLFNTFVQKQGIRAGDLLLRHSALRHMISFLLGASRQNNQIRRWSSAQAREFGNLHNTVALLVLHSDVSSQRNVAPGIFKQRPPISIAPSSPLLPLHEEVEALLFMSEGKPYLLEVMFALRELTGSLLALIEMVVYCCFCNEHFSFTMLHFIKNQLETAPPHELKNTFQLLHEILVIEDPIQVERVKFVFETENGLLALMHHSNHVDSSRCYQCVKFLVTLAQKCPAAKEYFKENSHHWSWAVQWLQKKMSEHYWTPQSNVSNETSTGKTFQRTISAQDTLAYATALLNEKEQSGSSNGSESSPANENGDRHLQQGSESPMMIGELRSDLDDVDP
Outline: as §1

[3] = molecular target: T2, USP25 (UniProt Q9UHP3)
T2 sequence (whole entry): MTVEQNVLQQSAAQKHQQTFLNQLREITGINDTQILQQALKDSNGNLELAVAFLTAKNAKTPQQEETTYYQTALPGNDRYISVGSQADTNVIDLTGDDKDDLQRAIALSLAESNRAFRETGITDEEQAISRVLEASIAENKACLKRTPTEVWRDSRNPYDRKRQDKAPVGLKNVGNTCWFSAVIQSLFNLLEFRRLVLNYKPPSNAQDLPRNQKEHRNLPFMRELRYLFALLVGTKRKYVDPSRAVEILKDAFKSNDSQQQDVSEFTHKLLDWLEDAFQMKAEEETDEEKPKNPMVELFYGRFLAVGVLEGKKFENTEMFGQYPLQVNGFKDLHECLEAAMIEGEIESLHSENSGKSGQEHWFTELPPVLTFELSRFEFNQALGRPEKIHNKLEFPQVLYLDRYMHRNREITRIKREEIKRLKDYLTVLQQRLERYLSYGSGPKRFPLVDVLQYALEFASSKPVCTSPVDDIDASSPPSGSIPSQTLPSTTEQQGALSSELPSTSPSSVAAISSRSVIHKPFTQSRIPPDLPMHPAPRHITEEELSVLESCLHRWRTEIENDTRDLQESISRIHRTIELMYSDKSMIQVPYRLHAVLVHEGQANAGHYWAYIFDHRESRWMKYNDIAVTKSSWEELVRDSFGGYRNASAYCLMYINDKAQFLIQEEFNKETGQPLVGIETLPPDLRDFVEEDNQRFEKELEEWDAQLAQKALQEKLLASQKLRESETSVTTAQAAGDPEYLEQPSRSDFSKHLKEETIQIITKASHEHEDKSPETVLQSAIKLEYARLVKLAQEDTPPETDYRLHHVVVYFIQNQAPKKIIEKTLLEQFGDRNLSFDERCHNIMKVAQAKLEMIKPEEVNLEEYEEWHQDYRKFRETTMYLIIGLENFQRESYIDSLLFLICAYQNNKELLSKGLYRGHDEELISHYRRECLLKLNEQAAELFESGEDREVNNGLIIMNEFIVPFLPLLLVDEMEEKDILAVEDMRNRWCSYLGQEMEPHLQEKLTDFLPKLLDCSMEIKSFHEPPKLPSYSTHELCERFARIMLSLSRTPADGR
Outline: as §1

[4] = molecular target: T3, USP28 (UniProt Q96RU2)
T3 sequence (whole entry): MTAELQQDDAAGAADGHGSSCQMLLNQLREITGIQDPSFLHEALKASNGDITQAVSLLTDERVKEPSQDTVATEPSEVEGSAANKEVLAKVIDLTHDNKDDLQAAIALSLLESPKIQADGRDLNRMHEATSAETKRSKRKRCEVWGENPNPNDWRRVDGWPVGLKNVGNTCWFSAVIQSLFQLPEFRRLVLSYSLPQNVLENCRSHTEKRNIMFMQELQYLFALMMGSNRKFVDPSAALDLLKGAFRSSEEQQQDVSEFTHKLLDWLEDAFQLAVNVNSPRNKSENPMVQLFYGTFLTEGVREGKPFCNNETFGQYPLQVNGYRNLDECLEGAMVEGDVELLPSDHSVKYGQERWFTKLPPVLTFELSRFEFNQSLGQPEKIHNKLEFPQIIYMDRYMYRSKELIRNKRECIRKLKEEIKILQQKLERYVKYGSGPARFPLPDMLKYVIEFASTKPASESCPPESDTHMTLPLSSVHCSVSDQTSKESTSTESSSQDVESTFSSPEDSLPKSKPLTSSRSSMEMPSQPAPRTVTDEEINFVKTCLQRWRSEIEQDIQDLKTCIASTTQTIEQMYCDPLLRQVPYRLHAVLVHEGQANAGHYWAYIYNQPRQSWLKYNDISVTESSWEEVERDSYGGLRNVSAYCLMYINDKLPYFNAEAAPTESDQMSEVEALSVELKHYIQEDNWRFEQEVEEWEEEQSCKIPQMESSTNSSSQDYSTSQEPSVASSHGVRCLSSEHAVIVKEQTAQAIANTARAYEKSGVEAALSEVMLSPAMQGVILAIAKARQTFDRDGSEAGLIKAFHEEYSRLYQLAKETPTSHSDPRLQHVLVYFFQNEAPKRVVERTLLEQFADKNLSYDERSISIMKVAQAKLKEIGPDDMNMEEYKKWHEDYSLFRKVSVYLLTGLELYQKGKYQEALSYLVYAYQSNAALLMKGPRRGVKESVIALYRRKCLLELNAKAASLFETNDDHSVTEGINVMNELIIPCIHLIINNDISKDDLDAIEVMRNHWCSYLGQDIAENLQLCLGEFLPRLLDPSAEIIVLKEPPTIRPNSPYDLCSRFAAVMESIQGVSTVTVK
Outline: as §1

Measured: log2 ratio of Biotin-Ahx-Ub-VS probe labelling

O=C(CCl)Nc1ccc(F)cc1Cl
inactive: [1] -0.2 | [2] -0.832 | [3] -0.414 | [4] -0.873
